Activity calls are given as the source filed them. The calls were made as follows: active = hit-call score of the fitted dose curve at least 0.9, where 1 is the maximum; inactive = score below 0.9.

Myc proto-oncogene protein (Homo sapiens), sequence (P01106 whole entry, looked up, the tested form may be a part): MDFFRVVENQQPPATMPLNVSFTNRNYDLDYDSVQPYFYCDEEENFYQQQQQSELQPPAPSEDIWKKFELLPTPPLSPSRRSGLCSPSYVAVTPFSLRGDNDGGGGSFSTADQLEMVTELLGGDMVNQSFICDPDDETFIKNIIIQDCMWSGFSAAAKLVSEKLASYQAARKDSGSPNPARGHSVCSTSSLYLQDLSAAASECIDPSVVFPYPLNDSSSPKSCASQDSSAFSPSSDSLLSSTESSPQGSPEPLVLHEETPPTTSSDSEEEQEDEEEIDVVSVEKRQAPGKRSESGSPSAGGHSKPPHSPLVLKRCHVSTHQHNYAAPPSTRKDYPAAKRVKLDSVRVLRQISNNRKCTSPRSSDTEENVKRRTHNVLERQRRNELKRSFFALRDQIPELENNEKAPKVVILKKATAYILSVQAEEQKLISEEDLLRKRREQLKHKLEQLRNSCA

One assay addresses Myc proto-oncogene protein (Homo sapiens) (UniProt P01106). Briefly: ATG_Myc_CIS: Attagene CIS-FACTORIAL HepG2 Assay for human Myelocytomatosis (Myc) Proto-Oncogene Transcription Factor (AID 2282990). The settings on record: HepG2, Attagene cis-reporter transcription factor activity; actives raise or lower the signal. Put shortly: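 After 24 h chemical treatment of HepG2 cells carrying multiplexed cis-regulated reporter constructs, reporter transcripts quantified by RT-PCR and capillary electrophoresis of fluorescent fragments. Gain or loss fitted against DMSO baseline.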
Take `c1ccc2c(c1)-c1cccc3cccc-2c13`: the compound was classed as inactive. With `Cc1ccc([N+](=O)[O-])cc1`, the compound was classed as inactive. Regarding `N#CC(Br)(Br)C(N)=O`, the result was inactive.

Regarding `CC(C)(C)OOC(C)(C)CCC(C)(C)OOC(C)(C)C`, the result was inactive. On the same count and under the same terms, to `O=C1CCCO1` belongs “inactive”; to `CCCCC(CC)COC(=O)c1ccc(C(=O)OCC(CC)CCCC)c(C(=O)OCC(CC)CCCC)c1` (centres undefined), “inactive”. As for `COc1cc(C=O)cc2c1[C@H](COC(N)=O)[C@]1(OC(C)=O)ON2C[C@H]2[C@@H]1N2C(C)=O`, the AC50 is 7.48 µM (active). With `CC(O)CCO` (centres undefined), the call was inactive. Same read-out and setting: to `COC(=O)Nc1nc2ccccc2[nH]1` belongs “inactive”; to `Cc1ccc(N)c(N)c1`, “inactive”.

Consider `ClC1=C(Cl)[C@]2(Cl)[C@H]3[C@H]([C@@H]4C=C[C@H]3C4)[C@@]1(Cl)C2(Cl)Cl`, for which the compound was classed as inactive. Still for that read-out and setting: to `OCCCBr` belongs “inactive”; to `Nc1cc(Cl)cc(C(=O)O)c1Cl`, “inactive”.

With `O=Cc1ccco1`, the compound was called inactive. Regarding `CC(C)(C)OOC(=O)c1ccccc1`, the call was inactive. As for `Cc1ccc(N=C=O)cc1N=C=O`, the compound was classed as inactive. On the same count and under the same terms, then `COC(=O)c1ccccc1N`, with “inactive”; and `[O-][Cl+]O`, with “inactive”; and `CCOc1cccc(C2(N3CCN(c4ccccc4)CC3)CCC(C)CC2)c1` (centres undefined), with “inactive”. For `CCC12COCN1COC2`, the outcome was inactive. Still for that read-out and setting: to `C[N+](C)(C)CC1CO1` (centres undefined) belongs “inactive”; to `Cc1ccc(N)cc1`, “inactive”. For `CS(=O)(=O)NC(=O)c1cc(Oc2ccc(C(F)(F)F)cc2Cl)ccc1[N+](=O)[O-]`, the compound was called inactive. Still for that read-out and setting: then `CCN(CC)N=O`, with “inactive”; and `CCN(CC)CCO`, with “inactive”; and `C1=Cc2cccc3cccc1c23`, with “inactive”. Still for that read-out and setting: then `OCCOCCO`, with “inactive”; and `Clc1ccc(Cl)c(Cl)c1`, with “inactive”.

Test system in another assay: not listed separately
Kind of assay: ATG_NF_kB_CIS: Attagene CIS-FACTORIAL HepG2 Assay for human Nuclear Factor Kappa B (NF-kB) (AID 2282991). The settings on record: HepG2 Attagene cis-factorial NF-kB reporter mRNA; actives raise or lower the signal. Put shortly: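 Fluorescence of labelled RT-PCR products separated by capillary electrophoresis gives reporter mRNA levels from transfected HepG2 cells exposed 24 h; values are fitted in both directions relative to DMSO.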
In the case of `c1ccc2c(c1)-c1cccc3cccc-2c13`, the result was inactive. Consider `N#CC(Br)(Br)C(N)=O`, for which the AC50 was 157 µM (active). With `CCCCC(CC)COC(=O)c1ccc(C(=O)OCC(CC)CCCC)c(C(=O)OCC(CC)CCCC)c1` (centres undefined), the compound was classed as inactive. Still for that read-out and setting: to `CC(O)CCO` (centres undefined) belongs “inactive”. `Cc1ccc(N)c(N)c1`: the compound was classed as inactive. On the same count and under the same terms, then `OCCCBr`, with “inactive”. Still for that read-out and setting: then `O=Cc1ccco1`, with “inactive”. On the same count and under the same terms, to `CC(C)(C)OOC(=O)c1ccccc1` belongs “inactive”; to `Cc1ccc(N=C=O)cc1N=C=O`, “inactive”; to `COC(=O)c1ccccc1N`, “inactive”. Take `[O-][Cl+]O`: the outcome was inactive. The same measure, in the same setting: then `CCC12COCN1COC2`, with “inactive”; and `Cc1ccc(N)cc1`, with “inactive”; and `CCN(CC)N=O`, with “inactive”. On the same count and under the same terms, to `CCN(CC)CCO` belongs “inactive”; to `C1=Cc2cccc3cccc1c23`, “inactive”.

Broadly, the AC50 is the concentration at which the activity in the assay is half-maximal.

The record behind these values is PubChem BioAssay (EPA / NIEHS).
